# This is one part of a sample in which the strongest signals are shown more often than they occur.
# How the values were obtained:
# Experiment in all cases: glycan array binding signal (z-score within array); higher = stronger binding
# Details in all cases: glycan notation: IUPAC condensed, linker removed
# [1] = target: Fuc(a1-2)Gal(b1-3)GalNAc(a1-3)[Fuc(a1-2)]Gal(b1-4)GlcNAc
# Outline: (§1)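 Negative Z-scores can be read as non-binding. The Z-score is calculated within each array and then averaged across arrays of one protein sequence at different concentrations or buffers and across linkers. Arrays, 3228 in all, were curated from the Consortium for Functional Glycomics database and kept only where the protein sequence was available.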
# [2] = target: Fuc(a1-2)Gal(b1-3)GalNAc(b1-3)Gal(a1-4)Gal(b1-4)Glc
# Outline: as §1
# [3] = target: Fuc(a1-2)Gal(b1-3)GlcNAc(b1-3)[Neu5Ac(a2-6)Gal(b1-4)GlcNAc(b1-6)]Gal(b1-4)Glc
# Outline: as §1
# [4] = target: Fuc(a1-2)Gal(b1-4)GlcNAc(b1-3)Gal(b1-4)GlcNAc(b1-2)Man(a1-3)[Fuc(a1-2)Gal(b1-4)GlcNAc(b1-3)Gal(b1-4)GlcNAc(b1-2)Man(a1-6)]Man(b1-4)GlcNAc(b1-4)GlcNAc
# Outline: as §1
# [5] = target: Fuc(a1-2)Gal(b1-4)GlcNAc(b1-6)GalNAc
# Outline: as §1
# [6] = target: Fuc(a1-2)[Gal(a1-3)]Gal(b1-4)GlcNAc(b1-3)GalNAc
# Outline: as §1
# [7] = target: Fuc(a1-2)[Gal(a1-3)]Gal(b1-4)GlcNAc(b1-3)[Fuc(a1-2)[Gal(a1-3)]Gal(b1-4)GlcNAc(b1-6)]GalNAc
# Outline: as §1
# [8] = target: Fuc(a1-2)[GalNAc(a1-3)]Gal(b1-3)GlcNAc(b1-2)Man(a1-3)[Fuc(a1-2)[GalNAc(a1-3)]Gal(b1-3)GlcNAc(b1-2)Man(a1-6)]Man(b1-4)GlcNAc(b1-4)[Fuc(a1-6)]GlcNAc
# Outline: as §1
# [9] = target: Fuc(a1-2)[GalNAc(a1-3)]Gal(b1-4)GlcNAc(b1-3)GalNAc
# Outline: as §1
# [10] = target: Fuc(a1-2)[GalNAc(a1-3)]Gal(b1-4)[Fuc(a1-3)]GlcNAc
# Outline: as §1
# [11] = target: Fuc(a1-3)[Gal(b1-4)]GlcNAc(b1-2)Man(a1-3)[Fuc(a1-3)[Gal(b1-4)]GlcNAc(b1-2)Man(a1-6)]Man(b1-4)GlcNAc(b1-4)[Fuc(a1-6)]GlcNAc
# Outline: as §1
# [12] = target: Fuc(a1-3)[Gal(b1-4)]GlcNAc(b1-6)[Gal(b1-3)GlcNAc(b1-3)]Gal(b1-4)Glc
# Outline: as §1
# [13] = target: Fuc(a1-3)[GalNAc(b1-4)]GlcNAc6S
# Outline: as §1
# [14] = target: Gal(b1-3)[Fuc(a1-4)]GlcNAc(b1-2)Man
# Outline: as §1
# [15] = target: Gal(b1-3)[Neu5Ac(a2-6)]GalNAc
# Outline: as §1
# [16] = target: Gal(b1-3)[Neu5Ac(b2-6)]GalNAc
# Outline: as §1
# [17] = target: Gal(b1-4)GlcNAc(b1-2)Man(a1-3)[GlcNAc(b1-4)][Gal(b1-4)GlcNAc(b1-2)Man(a1-6)]Man(b1-4)GlcNAc(b1-4)GlcNAc
# Outline: as §1
# [18] = target: Gal(b1-4)GlcNAc(b1-2)[Gal(b1-4)GlcNAc(b1-6)]Man(a1-6)[Gal(b1-4)GlcNAc(b1-2)Man(a1-3)]Man(b1-4)GlcNAc(b1-4)[Fuc(a1-6)]GlcNAc
# Outline: as §1
# [19] = target: Gal(b1-4)GlcNAc(b1-3)Gal(b1-4)GlcNAc(b1-2)[Gal(b1-4)GlcNAc(b1-3)Gal(b1-4)GlcNAc(b1-6)]Man(a1-6)[Gal(b1-4)GlcNAc(b1-3)Gal(b1-4)GlcNAc(b1-2)Man(a1-3)]Man(b1-4)GlcNAc(b1-4)GlcNAc
# Outline: as §1
# [20] = target: Gal(b1-4)GlcNAc(b1-3)Gal(b1-4)GlcNAc(b1-3)Gal(b1-4)GlcNAc(b1-3)Gal(b1-4)GlcNAc(b1-3)Gal(b1-4)GlcNAc(b1-3)Gal(b1-4)GlcNAc(b1-2)Man(a1-3)[Gal(b1-4)GlcNAc(b1-3)Gal(b1-4)GlcNAc(b1-3)Gal(b1-4)GlcNAc(b1-3)Gal(b1-4)GlcNAc(b1-3)Gal(b1-4)GlcNAc(b1-3)Gal(b1-4)GlcNAc(b1-2)Man(a1-6)]Man(b1-4)GlcNAc(b1-4)GlcNAc
# Outline: as §1
# [21] = target: Gal(b1-4)GlcNAc(b1-3)Gal(b1-4)GlcNAc(b1-3)[Gal(b1-4)GlcNAc(b1-3)Gal(b1-4)GlcNAc(b1-6)]GalNAc
# Outline: as §1
# [22] = target: Gal(b1-4)GlcNAc(b1-3)Gal(b1-4)[Fuc(a1-3)]GlcNAc(b1-3)Gal(b1-4)[Fuc(a1-3)]GlcNAc
# Outline: as §1
# [23] = target: Gal(b1-4)GlcNAc(b1-3)[GlcNAc(b1-6)]Gal(b1-4)GlcNAc
# Outline: as §1
# [24] = target: Gal3S(b1-3)GalNAc
# Outline: as §1
# [25] = target: Gal3S(b1-4)[Fuc(a1-3)]GlcNAc
# Outline: as §1
# [26] = target: GalNAc(b1-6)GalNAc
# Outline: as §1
# [27] = target: GlcNAc(a1-4)Gal(b1-4)GalNAc
# Outline: as §1
# [28] = target: GlcNAc(a1-4)Gal(b1-4)GlcNAc(b1-3)Gal(b1-4)GlcNAc
# Outline: as §1
# [29] = target: GlcNAc(a1-4)Gal(b1-4)GlcNAc(b1-3)Gal(b1-4)GlcNAc(b1-3)Gal(b1-4)GlcNAc
# Outline: as §1
# [30] = target: GlcNAc(a1-4)Gal(b1-4)GlcNAc(b1-3)Gal(b1-4)[Fuc(a1-3)]GlcNAc(b1-3)Gal(b1-4)[Fuc(a1-3)]GlcNAc
# Outline: as §1
binder,measurement,setting,value
ClecSol-Fc (Cryptosporidium parvum) (protein) CPEGWISNGEKTRCFKLVTFDRPRTFSHGFKACNDLGGTEVETRRRNGSKETNEYPVTLASVYKLSDEEAIRRTLVEQGDIHKTANGCFVGLRKYAFFRYPPGWYWIDSGSPVSVRDSEINWTSSYNASWLLRFKFPFEKCGFFDIGGLGRRPCWLIDSELSCAVCGTVAYDSGGLNPNKYSELIKQTDEIISKEPKLDLPGYNNLNCTDAWENNLSVGLCQNVSNILDSAWSSYQSSLNFPSINFNWKEDSTNEGGDQVYHNSYLDLPRYKQKKTFYWDQDPGTIPALSDEMKLIGLSAQPTYHPLDRSSSGSFESDSTESGRANEERNDTLEEMIYKQSSDSIEDILVPVTKPIFSDYSSIGRNSGVEEVYSSNVSTISSKGVVFPNTTTSSDNDFTKNNPANSSKHTSTSTTTNTTTTTTRTTTTTTTTTTTTTTTTTTTTETTTTKKSTTATKNTTTT,glycan array binding signal (z-score),[1],0.031
same,glycan array binding signal (z-score),[2],-0.029
same,glycan array binding signal (z-score),[3],-0.161
same,glycan array binding signal (z-score),[4],-0.154
same,glycan array binding signal (z-score),[5],0.51
same,glycan array binding signal (z-score),[6],0.003
same,glycan array binding signal (z-score),[7],0.705
same,glycan array binding signal (z-score),[8],-0.242
same,glycan array binding signal (z-score),[9],-0.169
same,glycan array binding signal (z-score),[10],-0.281
same,glycan array binding signal (z-score),[11],0.593
same,glycan array binding signal (z-score),[12],0.068
same,glycan array binding signal (z-score),[13],-0.242
same,glycan array binding signal (z-score),[14],-0.208
same,glycan array binding signal (z-score),[15],-0.235
same,glycan array binding signal (z-score),[16],-0.149
same,glycan array binding signal (z-score),[17],-0.166
same,glycan array binding signal (z-score),[18],-0.266
same,glycan array binding signal (z-score),[19],0.543
same,glycan array binding signal (z-score),[20],-0.15
same,glycan array binding signal (z-score),[21],-0.114
same,glycan array binding signal (z-score),[22],-0.22
same,glycan array binding signal (z-score),[23],-0.01
same,glycan array binding signal (z-score),[24],-0.101
same,glycan array binding signal (z-score),[25],0.021
same,glycan array binding signal (z-score),[26],-0.238
same,glycan array binding signal (z-score),[27],18.7
same,glycan array binding signal (z-score),[28],2.11
same,glycan array binding signal (z-score),[29],1.61
same,glycan array binding signal (z-score),[30],0.617
